Results as given in the supplement of paper PMC11732987, “Enantioselective OTUD7B fragment discovery through chemoproteomics screening and high-throughput optimisation” (Communications Chemistry, 2025).

Key:
Assay in all cases: log2 ratio of Biotin-Ahx-Ub-VS probe labelling (fragment/DMSO); higher = less target engagement (more negative = stronger competition), active = hit call of the paper (q ≤ 0.05, log2 ratio ≤ -1)
Details in all cases: compound concentration: 200 uM; treatment time: 3 h
USP19 = molecular target: T1, USP19 (UniProt O94966)
T1 sequence (whole entry): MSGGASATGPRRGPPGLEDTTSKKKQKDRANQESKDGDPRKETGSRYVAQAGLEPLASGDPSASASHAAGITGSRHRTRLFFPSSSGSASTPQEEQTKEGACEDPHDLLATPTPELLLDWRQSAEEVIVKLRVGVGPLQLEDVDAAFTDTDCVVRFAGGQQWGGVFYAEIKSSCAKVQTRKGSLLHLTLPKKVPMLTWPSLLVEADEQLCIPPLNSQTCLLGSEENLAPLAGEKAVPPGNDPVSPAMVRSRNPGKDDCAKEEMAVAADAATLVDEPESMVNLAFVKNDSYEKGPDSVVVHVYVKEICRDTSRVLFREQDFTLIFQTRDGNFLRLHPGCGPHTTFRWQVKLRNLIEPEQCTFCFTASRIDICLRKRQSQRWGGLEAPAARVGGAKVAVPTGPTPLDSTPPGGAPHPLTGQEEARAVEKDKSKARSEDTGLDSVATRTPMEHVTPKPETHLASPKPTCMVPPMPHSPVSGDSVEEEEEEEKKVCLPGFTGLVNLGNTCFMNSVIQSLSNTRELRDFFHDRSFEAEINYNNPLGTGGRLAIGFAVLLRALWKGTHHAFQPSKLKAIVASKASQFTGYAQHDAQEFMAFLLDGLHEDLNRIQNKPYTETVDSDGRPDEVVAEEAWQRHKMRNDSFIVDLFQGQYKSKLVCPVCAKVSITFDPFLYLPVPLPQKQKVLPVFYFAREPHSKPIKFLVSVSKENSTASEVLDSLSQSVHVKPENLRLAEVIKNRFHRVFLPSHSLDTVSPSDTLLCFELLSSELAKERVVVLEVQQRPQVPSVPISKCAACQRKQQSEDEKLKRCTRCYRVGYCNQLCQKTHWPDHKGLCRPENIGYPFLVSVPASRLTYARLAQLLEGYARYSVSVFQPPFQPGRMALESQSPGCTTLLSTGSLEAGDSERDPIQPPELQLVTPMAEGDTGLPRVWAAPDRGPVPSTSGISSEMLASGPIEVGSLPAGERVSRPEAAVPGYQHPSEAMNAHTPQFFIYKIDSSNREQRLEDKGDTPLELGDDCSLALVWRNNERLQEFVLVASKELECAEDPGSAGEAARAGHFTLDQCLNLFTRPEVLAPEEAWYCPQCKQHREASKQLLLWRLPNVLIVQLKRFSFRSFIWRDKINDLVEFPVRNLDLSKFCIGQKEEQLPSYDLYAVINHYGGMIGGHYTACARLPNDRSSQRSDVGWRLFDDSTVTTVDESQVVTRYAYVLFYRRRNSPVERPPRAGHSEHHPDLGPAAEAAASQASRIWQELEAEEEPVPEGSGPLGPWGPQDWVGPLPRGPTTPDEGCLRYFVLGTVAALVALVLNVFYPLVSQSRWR
Summary of the method: (§1)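 Labelling with Biotin-Ahx-Ub-VS (0.5 µM final, 1 h) followed a 3 h triplicate treatment of HEK293T lysate (495 µg per sample, Tris/CHAPS/IGEPAL buffer with protease inhibitors) with fragment at 200 µM or vehicle. Labelled DUBs were NeutrAvidin-enriched, digested with LysC and trypsin, and run by diaPASEF LC-MS/MS. The values, average log2 fragment/vehicle ratios by unpaired t-test, come from global-median-normalised Spectronaut label-free quantities. Proteins with ≥2 unique peptides were used.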

USP24 = USP24 (UniProt Q9UPU5)
Chain of USP24 (Q9UPU5 whole entry): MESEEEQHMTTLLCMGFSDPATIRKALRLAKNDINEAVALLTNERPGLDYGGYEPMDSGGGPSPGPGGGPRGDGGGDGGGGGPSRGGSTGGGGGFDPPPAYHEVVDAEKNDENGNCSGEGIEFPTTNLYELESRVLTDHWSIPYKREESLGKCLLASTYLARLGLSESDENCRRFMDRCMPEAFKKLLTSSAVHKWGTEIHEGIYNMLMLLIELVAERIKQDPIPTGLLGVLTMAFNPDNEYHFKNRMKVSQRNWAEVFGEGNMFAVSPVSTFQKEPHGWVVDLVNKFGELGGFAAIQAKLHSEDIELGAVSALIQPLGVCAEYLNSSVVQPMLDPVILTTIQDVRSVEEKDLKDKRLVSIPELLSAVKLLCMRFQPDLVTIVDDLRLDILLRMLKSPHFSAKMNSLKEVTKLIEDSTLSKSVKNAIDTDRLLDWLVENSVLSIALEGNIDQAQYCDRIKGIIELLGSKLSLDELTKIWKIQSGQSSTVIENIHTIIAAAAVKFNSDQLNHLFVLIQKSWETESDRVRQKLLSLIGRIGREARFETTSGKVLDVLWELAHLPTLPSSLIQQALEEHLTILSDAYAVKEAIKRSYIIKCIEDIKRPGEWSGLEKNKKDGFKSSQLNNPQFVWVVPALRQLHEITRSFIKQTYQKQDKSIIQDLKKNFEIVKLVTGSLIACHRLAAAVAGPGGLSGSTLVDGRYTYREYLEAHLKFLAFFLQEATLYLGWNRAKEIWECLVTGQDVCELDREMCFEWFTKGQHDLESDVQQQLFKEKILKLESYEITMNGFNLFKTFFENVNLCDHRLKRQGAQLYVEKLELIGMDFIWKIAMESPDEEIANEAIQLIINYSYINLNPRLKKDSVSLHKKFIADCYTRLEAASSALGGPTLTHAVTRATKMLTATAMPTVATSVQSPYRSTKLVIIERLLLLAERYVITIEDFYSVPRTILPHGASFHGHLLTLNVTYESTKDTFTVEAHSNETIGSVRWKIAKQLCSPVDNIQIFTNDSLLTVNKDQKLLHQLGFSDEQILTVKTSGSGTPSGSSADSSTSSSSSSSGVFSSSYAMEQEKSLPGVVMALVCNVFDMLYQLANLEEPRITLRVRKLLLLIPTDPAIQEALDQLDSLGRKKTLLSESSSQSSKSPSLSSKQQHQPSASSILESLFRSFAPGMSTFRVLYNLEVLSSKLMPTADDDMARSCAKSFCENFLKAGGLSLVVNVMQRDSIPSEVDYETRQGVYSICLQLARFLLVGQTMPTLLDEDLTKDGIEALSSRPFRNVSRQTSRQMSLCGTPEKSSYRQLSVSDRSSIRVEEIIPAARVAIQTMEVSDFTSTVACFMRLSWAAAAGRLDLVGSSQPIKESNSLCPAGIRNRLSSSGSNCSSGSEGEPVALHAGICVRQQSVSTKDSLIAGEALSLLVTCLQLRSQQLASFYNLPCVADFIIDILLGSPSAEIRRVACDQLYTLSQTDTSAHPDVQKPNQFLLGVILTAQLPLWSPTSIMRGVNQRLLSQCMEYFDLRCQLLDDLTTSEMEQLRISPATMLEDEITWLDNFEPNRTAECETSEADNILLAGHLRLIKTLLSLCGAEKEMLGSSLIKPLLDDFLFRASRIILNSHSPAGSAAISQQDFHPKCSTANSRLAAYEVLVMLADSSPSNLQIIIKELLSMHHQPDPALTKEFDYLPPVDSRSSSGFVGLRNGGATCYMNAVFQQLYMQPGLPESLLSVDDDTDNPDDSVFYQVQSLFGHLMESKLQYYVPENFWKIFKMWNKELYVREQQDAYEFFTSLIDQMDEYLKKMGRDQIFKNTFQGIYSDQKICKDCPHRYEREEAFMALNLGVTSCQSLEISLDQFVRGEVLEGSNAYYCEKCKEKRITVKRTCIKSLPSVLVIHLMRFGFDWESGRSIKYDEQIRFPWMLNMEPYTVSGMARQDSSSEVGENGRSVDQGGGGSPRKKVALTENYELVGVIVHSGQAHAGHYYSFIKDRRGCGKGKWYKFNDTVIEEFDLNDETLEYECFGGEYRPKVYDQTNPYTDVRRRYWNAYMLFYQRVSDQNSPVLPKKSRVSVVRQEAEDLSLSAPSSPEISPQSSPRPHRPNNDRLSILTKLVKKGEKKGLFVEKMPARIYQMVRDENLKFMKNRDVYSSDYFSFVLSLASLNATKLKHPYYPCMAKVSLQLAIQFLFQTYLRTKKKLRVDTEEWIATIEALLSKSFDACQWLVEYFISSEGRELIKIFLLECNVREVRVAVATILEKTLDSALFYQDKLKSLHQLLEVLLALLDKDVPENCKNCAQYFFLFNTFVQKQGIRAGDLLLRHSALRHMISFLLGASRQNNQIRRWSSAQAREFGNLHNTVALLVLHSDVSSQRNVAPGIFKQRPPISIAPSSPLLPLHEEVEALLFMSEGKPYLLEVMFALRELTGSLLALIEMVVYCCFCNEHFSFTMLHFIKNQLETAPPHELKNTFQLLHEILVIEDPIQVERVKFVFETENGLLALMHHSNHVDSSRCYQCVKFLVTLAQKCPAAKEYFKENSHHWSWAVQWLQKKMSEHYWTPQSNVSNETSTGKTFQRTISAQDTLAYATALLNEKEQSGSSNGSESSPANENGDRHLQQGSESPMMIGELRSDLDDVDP
Summary of the method: as §1

USP25 = molecular target: T2, USP25 (UniProt Q9UHP3)
T2 sequence (whole entry): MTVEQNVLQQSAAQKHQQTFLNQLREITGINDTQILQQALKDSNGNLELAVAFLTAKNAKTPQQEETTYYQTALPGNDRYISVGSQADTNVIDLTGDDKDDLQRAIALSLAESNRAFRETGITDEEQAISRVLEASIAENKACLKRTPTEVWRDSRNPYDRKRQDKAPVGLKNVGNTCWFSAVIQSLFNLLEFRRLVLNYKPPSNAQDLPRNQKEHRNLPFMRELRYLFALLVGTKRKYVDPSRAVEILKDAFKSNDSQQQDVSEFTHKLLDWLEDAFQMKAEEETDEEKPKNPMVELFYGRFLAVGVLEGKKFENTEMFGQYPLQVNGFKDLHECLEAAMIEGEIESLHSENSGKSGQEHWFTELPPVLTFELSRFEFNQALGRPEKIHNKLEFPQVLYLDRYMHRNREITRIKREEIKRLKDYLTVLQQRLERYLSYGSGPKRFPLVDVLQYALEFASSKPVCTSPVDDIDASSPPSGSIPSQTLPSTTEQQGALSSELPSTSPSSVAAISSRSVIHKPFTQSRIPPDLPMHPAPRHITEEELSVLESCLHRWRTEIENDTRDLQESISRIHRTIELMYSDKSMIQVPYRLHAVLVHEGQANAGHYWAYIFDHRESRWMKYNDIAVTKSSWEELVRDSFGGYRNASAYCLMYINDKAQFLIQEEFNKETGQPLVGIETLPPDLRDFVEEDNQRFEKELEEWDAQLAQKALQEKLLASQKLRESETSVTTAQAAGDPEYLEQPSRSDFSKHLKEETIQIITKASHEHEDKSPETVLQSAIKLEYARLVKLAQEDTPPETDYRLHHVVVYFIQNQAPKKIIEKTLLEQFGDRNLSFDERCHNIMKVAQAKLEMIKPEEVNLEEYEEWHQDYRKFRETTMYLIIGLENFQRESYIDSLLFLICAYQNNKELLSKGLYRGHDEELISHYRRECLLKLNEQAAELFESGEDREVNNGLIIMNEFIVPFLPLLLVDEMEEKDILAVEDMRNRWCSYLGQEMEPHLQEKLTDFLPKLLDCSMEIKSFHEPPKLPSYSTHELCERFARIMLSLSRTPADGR
Summary of the method: as §1

USP28 = molecular target: T3, USP28 (UniProt Q96RU2)
T3 sequence (whole entry): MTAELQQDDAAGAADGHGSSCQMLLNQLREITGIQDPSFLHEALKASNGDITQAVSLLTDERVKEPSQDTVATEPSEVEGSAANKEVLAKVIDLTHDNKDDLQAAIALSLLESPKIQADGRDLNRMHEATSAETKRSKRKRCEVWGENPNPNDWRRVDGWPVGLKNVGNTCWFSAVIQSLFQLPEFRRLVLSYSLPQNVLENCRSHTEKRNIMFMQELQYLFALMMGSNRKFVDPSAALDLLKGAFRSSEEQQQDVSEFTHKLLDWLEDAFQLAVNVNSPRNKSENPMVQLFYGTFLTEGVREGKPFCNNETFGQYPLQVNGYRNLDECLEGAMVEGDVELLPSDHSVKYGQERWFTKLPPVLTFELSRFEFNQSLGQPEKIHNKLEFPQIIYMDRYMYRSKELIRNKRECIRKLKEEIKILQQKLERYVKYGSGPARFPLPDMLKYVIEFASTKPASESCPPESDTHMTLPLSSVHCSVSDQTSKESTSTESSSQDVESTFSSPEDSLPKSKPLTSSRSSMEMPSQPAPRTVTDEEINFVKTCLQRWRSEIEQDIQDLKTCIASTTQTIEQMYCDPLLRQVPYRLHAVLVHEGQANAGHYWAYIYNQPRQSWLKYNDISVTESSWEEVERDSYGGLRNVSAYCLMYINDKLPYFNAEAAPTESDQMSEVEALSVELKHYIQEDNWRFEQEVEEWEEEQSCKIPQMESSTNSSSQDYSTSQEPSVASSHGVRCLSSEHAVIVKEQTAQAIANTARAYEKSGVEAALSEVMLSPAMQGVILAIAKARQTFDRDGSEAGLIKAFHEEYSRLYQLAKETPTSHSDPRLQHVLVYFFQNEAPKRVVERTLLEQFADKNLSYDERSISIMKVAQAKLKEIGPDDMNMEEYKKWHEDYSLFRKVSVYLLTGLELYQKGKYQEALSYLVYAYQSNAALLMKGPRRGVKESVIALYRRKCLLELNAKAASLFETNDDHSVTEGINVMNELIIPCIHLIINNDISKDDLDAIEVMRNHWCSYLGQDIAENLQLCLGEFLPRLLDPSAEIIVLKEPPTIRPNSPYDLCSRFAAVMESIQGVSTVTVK
Summary of the method: as §1

Measured: log2 ratio of Biotin-Ahx-Ub-VS probe labelling

O=C(CCl)NC1(c2ccc3c(c2)OCCO3)CCCC1
inactive: USP19 -0.103 | USP24 -0.451 | USP25 -0.337 | USP28 -0.402
